Assay results: PubChem BioAssay (NCATS)
Records with an inconclusive call do not appear. Calls of active or inactive are those of the source. Unless noted, the call rests on the fitted dose curve; in most records, active means well fitted curve in the direction sought with a large enough effect; inconclusive means small, poorly fitted or top-dose-only effect, or another doubt; inactive means no such curve, though single readings can be large; an effect the other way counts as inactive or inconclusive.

Key:
[1] = Validation screen for small molecules that induce genotoxicity in human embryonic kidney (HEK293T) cells expressing luciferase-tagged ELG1 (AID 493106); further: potency means the concentration at half of the fitted maximal effect
In short: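 qHTS format; 2,000 HEK293T ELG1-luc cells/well; 23 nL compound via pin tool; 16 hr, 37 °C/5% CO2; ONE-Glo, 30 min RT; luminescence read.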

[2] = target: ATPase family AAA domain-containing protein 5 (Homo sapiens) (UniProt Q96QE3); assay: Validation screen for small molecules that inhibit ELG1-dependent DNA repair in human embryonic kidney (HEK293T) cells expressing luciferase-tagged ELG1 (AID 493107); further: nearly all actives have a fitted effect of over 70% in size; further: potency means the concentration at half of the fitted maximal effect
ATPase family AAA domain-containing protein 5 (Homo sapiens), sequence (Q96QE3 whole entry, looked up, the tested form may be a part): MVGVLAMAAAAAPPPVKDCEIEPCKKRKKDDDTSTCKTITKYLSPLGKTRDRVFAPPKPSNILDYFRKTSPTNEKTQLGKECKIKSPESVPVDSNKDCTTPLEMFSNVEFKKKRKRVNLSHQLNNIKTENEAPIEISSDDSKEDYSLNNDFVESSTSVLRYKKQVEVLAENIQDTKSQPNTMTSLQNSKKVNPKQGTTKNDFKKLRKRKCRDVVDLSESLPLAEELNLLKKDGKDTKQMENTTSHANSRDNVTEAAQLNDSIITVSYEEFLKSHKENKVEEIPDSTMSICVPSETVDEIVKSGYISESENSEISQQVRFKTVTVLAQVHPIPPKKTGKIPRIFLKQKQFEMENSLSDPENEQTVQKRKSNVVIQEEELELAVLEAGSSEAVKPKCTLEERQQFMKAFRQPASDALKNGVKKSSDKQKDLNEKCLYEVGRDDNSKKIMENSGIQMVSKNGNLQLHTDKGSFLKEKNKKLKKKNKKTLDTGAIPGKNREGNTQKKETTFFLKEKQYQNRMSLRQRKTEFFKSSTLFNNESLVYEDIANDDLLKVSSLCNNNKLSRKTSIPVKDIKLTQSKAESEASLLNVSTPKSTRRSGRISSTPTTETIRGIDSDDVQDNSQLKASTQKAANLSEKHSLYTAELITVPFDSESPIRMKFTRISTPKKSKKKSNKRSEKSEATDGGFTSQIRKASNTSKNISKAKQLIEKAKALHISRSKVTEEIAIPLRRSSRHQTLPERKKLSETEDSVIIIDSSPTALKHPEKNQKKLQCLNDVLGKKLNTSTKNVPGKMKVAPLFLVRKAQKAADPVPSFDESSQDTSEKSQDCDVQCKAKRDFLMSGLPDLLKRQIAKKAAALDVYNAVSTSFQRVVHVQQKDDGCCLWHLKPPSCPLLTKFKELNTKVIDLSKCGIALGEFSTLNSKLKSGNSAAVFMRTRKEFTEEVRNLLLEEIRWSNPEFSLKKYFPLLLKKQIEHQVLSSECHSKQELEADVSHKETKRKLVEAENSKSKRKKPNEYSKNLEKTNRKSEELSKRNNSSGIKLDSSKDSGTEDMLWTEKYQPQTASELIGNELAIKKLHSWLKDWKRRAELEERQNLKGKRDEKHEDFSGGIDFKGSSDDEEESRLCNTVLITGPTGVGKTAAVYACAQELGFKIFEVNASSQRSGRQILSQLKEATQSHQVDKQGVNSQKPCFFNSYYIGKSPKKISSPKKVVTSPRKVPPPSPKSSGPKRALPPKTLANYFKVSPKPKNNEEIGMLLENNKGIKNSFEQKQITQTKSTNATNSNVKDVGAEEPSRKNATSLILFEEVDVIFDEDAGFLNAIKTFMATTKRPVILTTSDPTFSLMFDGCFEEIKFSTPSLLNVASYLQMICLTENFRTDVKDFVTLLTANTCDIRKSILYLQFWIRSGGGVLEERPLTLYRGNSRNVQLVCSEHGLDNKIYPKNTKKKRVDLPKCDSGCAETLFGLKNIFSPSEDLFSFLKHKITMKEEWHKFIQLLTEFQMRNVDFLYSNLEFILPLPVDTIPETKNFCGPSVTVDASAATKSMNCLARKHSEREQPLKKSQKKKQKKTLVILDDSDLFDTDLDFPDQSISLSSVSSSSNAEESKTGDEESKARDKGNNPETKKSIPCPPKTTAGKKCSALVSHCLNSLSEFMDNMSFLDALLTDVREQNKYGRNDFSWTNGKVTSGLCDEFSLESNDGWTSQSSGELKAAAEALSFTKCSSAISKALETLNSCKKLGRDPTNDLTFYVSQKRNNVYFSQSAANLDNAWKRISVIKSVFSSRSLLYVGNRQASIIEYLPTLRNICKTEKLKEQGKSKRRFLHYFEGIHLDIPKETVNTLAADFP
In short: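 ELG1-luciferase HEK293T reporter; 5-fluorouridine + compound/DMSO, 16 hr, 37 °C, 5% CO2; ONE-Glo 30 min RT; luminescence read, qHTS format.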

[3] = qHTS for Inhibitors of Cell Surface uPA Generation: Validation Assay (AID 493164);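 further: RAW 264.7 macrophage cells exposed to compound for 18 h; 0% is about no effect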
In short: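 Compounds are titrated over seven points (2.45 nM–38.3 uM final) onto pre-plated RAW 264.7 cells and incubated for 18 h. Retained intracellular ATP, measured with ATP-Lite, indicates blocked lethal factor entry.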

[4] = target: Peptidyl-prolyl cis-trans isomerase NIMA-interacting 1 (Homo sapiens) (UniProt Q13526); assay: qHTS Validation Assay to Find Inhibitors of Pin1 (AID 504536; active means well fitted inhibition curve with a large enough effect in the polarisation, with a control signal flat, not every such curve was filed as active; the % refers to the polarisation; further: potency means the concentration at half of the fitted maximal effect)
Peptidyl-prolyl cis-trans isomerase NIMA-interacting 1 (Homo sapiens), sequence (Q13526 whole entry, looked up): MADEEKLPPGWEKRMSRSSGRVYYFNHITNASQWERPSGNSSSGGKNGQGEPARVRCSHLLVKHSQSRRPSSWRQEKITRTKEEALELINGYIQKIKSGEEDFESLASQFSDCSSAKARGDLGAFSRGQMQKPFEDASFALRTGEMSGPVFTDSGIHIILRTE
In short: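 Fluorescence polarization competition: compounds (titration) displace HiFluor-488-labeled Pin1-1b peptide from Pin1 (0.3 uM final) in pH 7.5 HEPES buffer with DTT, 10 min at room temperature; %Activity normalized to no-enzyme wells, curves fitted.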

[5] = target: Phosphoglycerate kinase, glycosomal (Trypanosoma brucei brucei) (UniProt P07378); assay: qHTS Validation Assay to Find Inhibitors of Phosphoglycerate Kinase (AID 504547);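 further: control wells lack PGK and mark full inhibition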
Phosphoglycerate kinase, glycosomal (Trypanosoma brucei brucei), sequence (P07378 whole entry, looked up): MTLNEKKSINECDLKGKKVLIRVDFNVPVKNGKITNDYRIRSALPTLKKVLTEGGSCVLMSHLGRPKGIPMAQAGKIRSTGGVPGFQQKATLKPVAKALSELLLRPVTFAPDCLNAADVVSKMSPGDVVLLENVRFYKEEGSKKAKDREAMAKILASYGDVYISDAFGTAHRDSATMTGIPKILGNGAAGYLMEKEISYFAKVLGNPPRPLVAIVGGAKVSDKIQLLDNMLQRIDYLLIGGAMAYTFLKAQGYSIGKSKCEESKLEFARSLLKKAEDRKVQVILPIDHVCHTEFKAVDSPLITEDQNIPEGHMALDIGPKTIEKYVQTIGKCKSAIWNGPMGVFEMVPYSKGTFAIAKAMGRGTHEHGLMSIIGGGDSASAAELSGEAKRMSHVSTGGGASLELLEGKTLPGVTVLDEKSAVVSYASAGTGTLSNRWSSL
In short: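 In TEA buffer (100mM, pH 7.6) containing 5mM MgCl2 and 0.01% Tween-20, the GAPDH-coupled PGK reaction proceeded for 60 minutes at room temperature before a single luminescence reading using Kinase-Glo Plus.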

[6] = target: phosphoglycerate mutase (Leishmania major) (UniProt Q4Q090); assay: qHTS Validation Assay to Find Inhibitors of Phosphoglycerate Mutase (AID 504548); conditions: Potency: inhibition qHTS;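 further: end-point luminescence from Kinase-GloPlus after the PGAM reaction; series mostly up to about 58 µM; on the % scale 0 is the no-effect control and ±100 the full control effect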
phosphoglycerate mutase (Leishmania major), sequence (Q4Q090 1-553): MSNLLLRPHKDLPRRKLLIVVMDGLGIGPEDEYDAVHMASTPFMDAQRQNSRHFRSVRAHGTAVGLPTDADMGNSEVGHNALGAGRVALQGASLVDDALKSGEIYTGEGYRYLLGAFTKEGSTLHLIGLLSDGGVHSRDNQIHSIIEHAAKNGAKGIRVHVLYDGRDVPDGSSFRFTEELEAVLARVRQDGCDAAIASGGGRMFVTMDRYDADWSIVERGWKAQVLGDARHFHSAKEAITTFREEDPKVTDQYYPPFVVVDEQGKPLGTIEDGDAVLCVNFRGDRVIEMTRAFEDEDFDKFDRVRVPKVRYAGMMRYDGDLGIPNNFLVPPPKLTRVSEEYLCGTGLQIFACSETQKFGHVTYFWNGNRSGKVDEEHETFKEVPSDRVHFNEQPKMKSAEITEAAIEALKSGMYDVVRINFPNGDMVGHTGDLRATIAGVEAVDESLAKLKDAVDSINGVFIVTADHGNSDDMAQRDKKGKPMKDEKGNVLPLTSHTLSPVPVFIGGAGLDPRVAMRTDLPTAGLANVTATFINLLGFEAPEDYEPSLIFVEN
In short: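 Inhibition of L. major PGAM was assessed by Kinase-GloPlus luminescence following a 45-minute room-temperature reaction with enzyme at 1.25nM final.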

[7] = target: Ubiquitin carboxyl-terminal hydrolase 1 (Homo sapiens) (UniProt O94782); assay: Inhibitors of USP1/UAF1: Pilot qHTS (AID 504865); further: nearly all actives have a fitted effect of over 35% in size; further: potency means the concentration at half of the fitted maximal effect
Ubiquitin carboxyl-terminal hydrolase 1 (Homo sapiens), sequence (O94782 whole entry, looked up): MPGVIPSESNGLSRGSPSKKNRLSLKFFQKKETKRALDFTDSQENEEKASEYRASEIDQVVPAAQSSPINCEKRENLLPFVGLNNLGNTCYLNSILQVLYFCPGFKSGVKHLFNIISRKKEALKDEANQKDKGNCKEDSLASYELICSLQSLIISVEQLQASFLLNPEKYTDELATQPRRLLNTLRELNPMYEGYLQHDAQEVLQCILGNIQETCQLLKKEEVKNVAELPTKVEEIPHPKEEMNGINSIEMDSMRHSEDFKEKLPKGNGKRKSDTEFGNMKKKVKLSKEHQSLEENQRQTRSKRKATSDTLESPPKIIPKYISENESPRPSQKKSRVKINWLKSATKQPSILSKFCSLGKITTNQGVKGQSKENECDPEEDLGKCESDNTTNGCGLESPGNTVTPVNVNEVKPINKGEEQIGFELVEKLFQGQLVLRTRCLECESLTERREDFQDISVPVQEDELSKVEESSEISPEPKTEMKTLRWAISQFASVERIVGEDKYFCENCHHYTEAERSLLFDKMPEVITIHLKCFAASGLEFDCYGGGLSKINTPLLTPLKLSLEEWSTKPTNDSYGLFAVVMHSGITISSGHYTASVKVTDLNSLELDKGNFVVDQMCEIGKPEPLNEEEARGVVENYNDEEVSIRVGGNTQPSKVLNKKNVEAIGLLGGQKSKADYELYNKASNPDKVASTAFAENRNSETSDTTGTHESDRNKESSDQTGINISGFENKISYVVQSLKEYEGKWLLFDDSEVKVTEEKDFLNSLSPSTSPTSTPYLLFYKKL
In short: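 1nM USP1/UAF1 + cpd, 15 min RT; start w/ Ub-Rho 150nM final; kinetic FL 480/540 nm, 6 reads q60 s. Buffer 50mM HEPES pH 7.8, 0.5mM EDTA, 1mM TCEP, 0.01% Tween-20, 0.1 mg/ml BSA.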

[8] = qHTS for Inhibitors of ATXN expression: Validation of Cytotoxic Assay (AID 588349); further: on the % scale 0 is the no-effect control and ±100 the full control effect
In short: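 Cytotoxicity counter-screen: HEK293 cells exposed to compound titrations, 72 hr, 37 degrees C. Read-out is intracellular ATP (CellTiter Glo luminescence) as a viability measure.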

[9] = qHTS for Inhibitors of ATXN expression: Validation (AID 588378); further: nearly all actives have a fitted effect of over 75% in size; further: potency means the concentration at half of the fitted maximal effect
In short: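 Cells: HEK293-ATXN2-FFLuc, phenol-red free DMEM, 2 h attachment. Compound pin-transfer, 24 h, 37 degrees C, 5% CO2. CellTiter-Fluor 30 min, Ex405/Em525; Bright-Glo 5 min, luminescence 2 s exposure.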

[10] = target: Thyrotropin-releasing hormone receptor (Homo sapiens) (UniProt P34981); assay: qHTS for Small Molecule Agonists and Allosteric Enhancers of Human TRH Receptor: Validation Screen for Agonists (AID 493127;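 active means calcium activation more than 3 SD above the typical response in the agonist read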;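 further: intracellular calcium rise by fluo-8 fluorescence before TRH EC20 addition; 0% is about no effect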); conditions: TRH receptor agonist cell assay; at 2 µM; stronger effect = higher value
Thyrotropin-releasing hormone receptor (Homo sapiens), sequence (P34981 whole entry, looked up): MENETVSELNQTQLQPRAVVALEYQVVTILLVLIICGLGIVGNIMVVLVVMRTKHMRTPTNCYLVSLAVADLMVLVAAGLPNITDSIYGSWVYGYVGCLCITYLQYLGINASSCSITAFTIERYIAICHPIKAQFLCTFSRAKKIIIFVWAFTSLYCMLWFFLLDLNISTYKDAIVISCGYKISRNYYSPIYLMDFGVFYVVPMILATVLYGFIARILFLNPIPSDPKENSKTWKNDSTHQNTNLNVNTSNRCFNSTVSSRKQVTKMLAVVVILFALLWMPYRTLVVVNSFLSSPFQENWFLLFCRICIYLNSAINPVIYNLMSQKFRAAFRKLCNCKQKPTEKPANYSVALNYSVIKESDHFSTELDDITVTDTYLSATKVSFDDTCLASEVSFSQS
In short: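 Read-out: intracellular calcium release measured kinetically by FDSS (fluo-8, ex 480/em 530 nm), 1 reading/s after a 10-cycle baseline. TRHR cells, 2000/well, cultured 18 h at 33.5C, dye-loaded at room temp. Compound-evoked positive calcium signal flags agonists.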

[11] = target: Galactokinase (Homo sapiens) (UniProt P51570); assay: qHTS Validation Assay for Inhibitors of Human Galactokinase (GALK) (AID 493189); further: 0% is about no effect
Galactokinase (Homo sapiens), sequence (P51570 whole entry, looked up): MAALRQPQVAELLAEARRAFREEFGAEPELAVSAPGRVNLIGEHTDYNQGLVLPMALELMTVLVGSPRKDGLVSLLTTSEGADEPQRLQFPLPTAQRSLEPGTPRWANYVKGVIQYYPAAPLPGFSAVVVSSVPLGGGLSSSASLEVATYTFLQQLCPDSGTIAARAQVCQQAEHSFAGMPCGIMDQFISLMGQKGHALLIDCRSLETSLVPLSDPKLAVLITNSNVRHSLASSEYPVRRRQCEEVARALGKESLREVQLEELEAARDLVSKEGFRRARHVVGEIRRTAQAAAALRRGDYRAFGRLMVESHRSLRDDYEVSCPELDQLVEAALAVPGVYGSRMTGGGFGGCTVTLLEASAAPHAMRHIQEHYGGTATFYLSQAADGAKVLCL
In short: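 Luminescence from leftover ATP (Kinase-Glo Plus, 10 min) served as read-out after a 1 h room-temperature reaction of 5 nM GALK, 100 uM galactose and 35 uM ATP at pH8.0.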

[12] = Nrf2 qHTS screen for inhibitors: Validation (AID 493153; active means well fitted inhibition curve with a large enough effect in the main read-out, with a control signal flat, not every such curve was filed as active); conditions: Potency: luciferase luminescence; viability change: measured here: cytotoxicity max response
In short: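 Concentration-response test in A549 ARE_Fluc reporter cells (5% FBS OPTI-MEM), compound exposure 18-24 h at 37°C, 5% CO2. Cell viability measured first by CellTiter-Fluor fluorescence; ARE-driven luciferase luminescence then measured as Nrf2 activity.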

[13] = Validation screen for small molecules that induce DNA re-replication in SW480 colon adenocarcinoma cells (AID 504364); further: 0% is about no effect
In short: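 Read-out: total Hoechst intensity of nuclei by fluorescence scanning imager; hits raise the fraction of nuclei with elevated DNA content. Cells received compound for 48 hr at 37 C before a 40 min stain.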

[14] = target: DNA dC->dU-editing enzyme APOBEC-3G (Homo sapiens) (UniProt Q9HC16); assay: qHTS for inhibitors of Vif-A3G interactions: Validation (AID 588379); further: 0% is about no effect
DNA dC->dU-editing enzyme APOBEC-3G (Homo sapiens), sequence (Q9HC16 whole entry, looked up): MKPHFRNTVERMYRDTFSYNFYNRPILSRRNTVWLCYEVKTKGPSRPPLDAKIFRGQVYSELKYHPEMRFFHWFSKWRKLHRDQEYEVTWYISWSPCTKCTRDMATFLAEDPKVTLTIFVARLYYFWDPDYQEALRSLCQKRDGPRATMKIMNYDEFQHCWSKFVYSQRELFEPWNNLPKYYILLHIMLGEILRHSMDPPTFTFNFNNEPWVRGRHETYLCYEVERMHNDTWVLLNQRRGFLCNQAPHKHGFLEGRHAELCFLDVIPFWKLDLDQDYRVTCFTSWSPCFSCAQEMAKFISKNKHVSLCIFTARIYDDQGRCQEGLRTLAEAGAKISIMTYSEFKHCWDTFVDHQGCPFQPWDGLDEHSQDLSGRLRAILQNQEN
In short: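 Yellow fluorescence (Ex 488, Em 500-530) of Vif-coexpressing HeLa A3G-eYFP cells, scanned by Acumen cytometer, reports blocked A3G degradation. Cells plated at 700/well overnight at 37 deg C before compound addition, then a further overnight compound incubation at 37 deg C.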

O=C(c1ccc(Cl)cc1)N1CCN(c2ccc([N+](=O)[O-])c3ncccc23)CC1
active: Potency [2] 20.6 µM
inactive: Potency [1] | outcome [3] | Potency [4] | Potency [5] | Potency [6] | Potency [7] | Potency [8] | Potency [9]

COC1=C(OC)C(=O)c2ccccc2C1=O
inactive: Potency [1] | Potency [2] | activation [10] 0.688% | outcome [3] | Potency [11] | Potency [5] | Potency [6]
active: Potency [7] 17.8 µM

C=C[C@@H]1CN2CC[C@@H]1C[C@H]2[C@H](O)c1ccnc2ccc(OC)cc12
inactive: Potency [1] | Potency [2] | Potency [12] | outcome [3] | Potency [13] | Potency [4] | Potency [5] | Potency [6]
-4.66%: viability change [12]

O=P(O)(O)C(Cl)(Cl)P(=O)(O)O
4.97%: viability change [12]
inactive: Potency [1] | Potency [2] | Potency [12] | outcome [3] | Potency [5] | Potency [6] | Potency [8] | Potency [9]
active: Potency [4] 26.9 µM

Clc1ccc(N2CCN(Cc3cc4ccccn4n3)CC2)cc1
2.97%: viability change [12]
inactive: Potency [1] | Potency [2] | Potency [12] | outcome [3] | Potency [4] | Potency [5] | Potency [6] | Potency [7] | Potency [8] | Potency [9]

CN1C2CC(OC(=O)[C@H](CO)c3ccccc3)CC1C1OC12 (stereo not given in full)
-8.53%: viability change [12]
inactive: Potency [1] | Potency [2] | Potency [12] | outcome [3] | Potency [4] | Potency [5] | Potency [6] | Potency [8] | Potency [9]

CO/N=C(\C(=O)N[C@@H]1C(=O)N2C(C(=O)O)=C(COC(C)=O)CS[C@H]12)c1csc(N)n1
inactive: Potency [1] | Potency [2] | Potency [12] | outcome [3] | Potency [6] | Potency [7] | Potency [8] | Potency [9]
-5.9%: viability change [12]

Nc1nc(SCc2ccc([N+](=O)[O-])cc2)c2ncn([C@@H]3O[C@H](CO)[C@@H](O)[C@H]3O)c2n1
12.2%: viability change [12]
active: Potency [2] 0.146 µM
inactive: Potency [1] | Potency [12] | outcome [3] | Potency [4] | Potency [5] | Potency [6] | Potency [7] | Potency [9]

CCc1c(C(=O)NCCc2ccc(N3CCCCC3)cc2)[nH]c2ccc(Cl)cc12
inactive: Potency [1] | Potency [2] | Potency [12] | outcome [3] | Potency [4] | Potency [5] | Potency [6] | Potency [7] | Potency [9]
-7.76%: viability change [12]

Nc1ncnc2c1c(I)cn2[C@@H]1C[C@H](N)[C@@H](O)[C@H]1O
active: Potency [2] 5.17 µM | Potency [9] 10 µM
inactive: Potency [1] | outcome [3] | Potency [4] | Potency [5] | Potency [6] | Potency [7]

CCNC(=O)[C@H]1O[C@@H](n2cnc3c(N)nc(NCCc4ccc(CCC(=O)O)cc4)nc32)[C@H](O)[C@@H]1O
0.951%: viability change [12]
inactive: Potency [1] | Potency [2] | Potency [12] | outcome [3] | Potency [4] | Potency [5] | Potency [6] | Potency [7] | Potency [8] | Potency [9]

Nc1ncnc2c1ncn2[C@@H]1O[C@H](COP(=O)(O)CP(=O)(O)OP(=O)(O)O)[C@@H](O)[C@H]1O
-5.53%: viability change [12]
inactive: Potency [1] | Potency [2] | Potency [12] | outcome [3] | Potency [5] | Potency [6] | Potency [7] | Potency [8] | Potency [9]

COc1cc(SC)ccc1C(=O)N1CCC(Cc2ccccc2)CC1
1.59%: viability change [12]
inactive: Potency [1] | Potency [2] | Potency [12] | outcome [3] | Potency [4] | Potency [5] | Potency [6] | Potency [8]

C=C[C@H]1CN2CC[C@@H]1C[C@@H]2[C@@H](O)c1ccnc2ccc(OC)cc12
-1.39%: viability change [12]
inactive: Potency [1] | Potency [2] | Potency [12] | outcome [3] | Potency [4] | Potency [5] | Potency [6]

NC(=S)NCCC[C@H](N)C(=O)O
2.08%: viability change [12]
inactive: Potency [1] | Potency [2] | Potency [12] | outcome [3] | Potency [4] | Potency [5] | Potency [6] | Potency [7] | Potency [8] | Potency [9]

Cc1cc(NC2CCCCC2)nc(-n2nc(C)cc2C)n1
inactive: Potency [1] | Potency [12] | outcome [3] | Potency [4] | Potency [5] | Potency [6] | Potency [7] | Potency [8] | Potency [9]
active: Potency [2] 14.6 µM
-6.43%: viability change [12]

O=C1/C(=C/c2ccsc2)CC/C1=C\c1cccs1
active: Potency [1] 23.1 µM
inactive: Potency [2] | Potency [12] | outcome [3] | Potency [4] | Potency [5] | Potency [7] | Potency [9]
-8.76%: viability change [12]

CO/S(=N\S(=O)(=O)c1ccc(Cl)cc1)c1ccc([N+](=O)[O-])cc1 (stereo not given)
-1.86%: viability change [12]
active: Potency [7] 31.6 µM
inactive: Potency [1] | Potency [2] | Potency [12] | outcome [3] | Potency [4] | Potency [5] | Potency [6] | Potency [8] | Potency [9]

CC(N)C(=O)OC(C)(C)Cc1ccc(Cl)cc1 (stereo not given)
7.67%: viability change [12]
inactive: Potency [1] | Potency [2] | Potency [12] | outcome [3] | Potency [4] | Potency [5] | Potency [6] | Potency [7] | Potency [8] | Potency [9]

Oc1ccccc1O
inactive: Potency [1] | Potency [2] | activation [10] 0.375% | outcome [3] | Potency [11] | Potency [13] | Potency [4] | Potency [6] | Potency [7]

O=C(O)c1cc([N+](=O)[O-])ccc1NCCCc1ccccc1
inactive: Potency [1] | Potency [2] | activation [10] 0% | outcome [3] | Potency [11] | Potency [13] | Potency [4] | Potency [5] | Potency [6] | Potency [9] | Potency [14]
